{
  "source": "the supplement of paper PMC11732987",
  "about": "“Enantioselective OTUD7B fragment discovery through chemoproteomics screening and high-throughput optimisation” (Communications Chemistry, 2025)",
  "test_in_all_cases": "log2 ratio of Biotin-Ahx-Ub-VS probe labelling (fragment/DMSO); higher = less target engagement (more negative = stronger competition), active = hit call of the paper (q ≤ 0.05, log2 ratio ≤ -1)",
  "conditions_in_all_cases": "compound concentration: 200 uM; treatment time: 3 h",
  "key": {"[1]": {"target": "T1, OTUD6B (UniProt Q8N6M0)", "T1 sequence (whole entry)": "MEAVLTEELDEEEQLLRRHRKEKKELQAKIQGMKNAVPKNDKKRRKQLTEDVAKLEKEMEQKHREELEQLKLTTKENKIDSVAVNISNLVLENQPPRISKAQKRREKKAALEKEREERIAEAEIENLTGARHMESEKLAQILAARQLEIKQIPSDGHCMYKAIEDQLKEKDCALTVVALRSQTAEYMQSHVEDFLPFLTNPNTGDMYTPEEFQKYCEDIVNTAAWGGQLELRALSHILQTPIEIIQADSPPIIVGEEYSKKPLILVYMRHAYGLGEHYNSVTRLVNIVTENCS", "in_short": "(§1)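 The table lists average log2 ratios of fragment over vehicle, from an unpaired t-test on global-median-normalised Spectronaut label-free quantities. Proteins with ≥2 unique peptides were used. Samples were HEK293T lysate (495 µg) treated in triplicate with fragment at 200 µM or vehicle for 3 h, then with Biotin-Ahx-Ub-VS (0.5 µM final) for 1 h, with labelled DUBs NeutrAvidin-enriched and run by diaPASEF LC-MS/MS.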"}, "[2]": {"target": "T2, OTUD7B (UniProt Q6GQQ9)", "T2 sequence (whole entry)": "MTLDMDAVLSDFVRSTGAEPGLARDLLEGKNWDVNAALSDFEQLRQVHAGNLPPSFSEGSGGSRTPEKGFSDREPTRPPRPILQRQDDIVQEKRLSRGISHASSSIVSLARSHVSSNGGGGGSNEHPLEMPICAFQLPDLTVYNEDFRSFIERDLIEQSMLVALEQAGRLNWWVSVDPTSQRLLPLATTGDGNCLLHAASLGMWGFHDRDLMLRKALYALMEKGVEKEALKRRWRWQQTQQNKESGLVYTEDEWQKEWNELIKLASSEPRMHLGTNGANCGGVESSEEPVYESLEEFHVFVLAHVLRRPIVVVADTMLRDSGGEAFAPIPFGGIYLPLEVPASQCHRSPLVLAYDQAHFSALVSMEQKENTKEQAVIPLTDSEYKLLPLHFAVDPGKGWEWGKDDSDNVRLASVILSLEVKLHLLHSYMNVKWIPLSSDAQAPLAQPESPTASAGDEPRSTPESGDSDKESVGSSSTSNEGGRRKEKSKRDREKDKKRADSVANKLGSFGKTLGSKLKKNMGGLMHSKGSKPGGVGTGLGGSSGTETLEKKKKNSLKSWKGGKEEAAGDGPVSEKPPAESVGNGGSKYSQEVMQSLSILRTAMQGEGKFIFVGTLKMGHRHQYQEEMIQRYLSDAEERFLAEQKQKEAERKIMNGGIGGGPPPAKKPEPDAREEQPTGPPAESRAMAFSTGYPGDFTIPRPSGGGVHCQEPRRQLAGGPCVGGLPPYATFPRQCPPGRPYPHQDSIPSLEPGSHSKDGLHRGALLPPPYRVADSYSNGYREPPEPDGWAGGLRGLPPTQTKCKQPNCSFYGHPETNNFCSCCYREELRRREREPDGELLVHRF", "in_short": "as §1"}, "[3]": {"target": "PRPF8 (UniProt Q6P2Q9)", "in_short": "as §1"}, "[4]": {"target": "T3, PSMD7 (UniProt P51665)", "T3 sequence (whole entry)": "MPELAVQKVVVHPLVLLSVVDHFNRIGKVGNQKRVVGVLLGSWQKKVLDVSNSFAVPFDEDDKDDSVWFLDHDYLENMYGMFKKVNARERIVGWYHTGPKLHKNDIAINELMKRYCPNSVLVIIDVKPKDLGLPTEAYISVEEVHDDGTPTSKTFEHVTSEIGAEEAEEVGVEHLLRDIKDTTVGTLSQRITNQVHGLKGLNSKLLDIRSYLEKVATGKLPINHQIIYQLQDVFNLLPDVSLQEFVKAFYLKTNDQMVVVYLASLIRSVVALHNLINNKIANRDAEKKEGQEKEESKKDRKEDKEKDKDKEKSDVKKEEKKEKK", "in_short": "as §1"}, "[5]": {"target": "UCHL1 (UniProt P09936)", "sequence (P09936 whole entry, looked up)": "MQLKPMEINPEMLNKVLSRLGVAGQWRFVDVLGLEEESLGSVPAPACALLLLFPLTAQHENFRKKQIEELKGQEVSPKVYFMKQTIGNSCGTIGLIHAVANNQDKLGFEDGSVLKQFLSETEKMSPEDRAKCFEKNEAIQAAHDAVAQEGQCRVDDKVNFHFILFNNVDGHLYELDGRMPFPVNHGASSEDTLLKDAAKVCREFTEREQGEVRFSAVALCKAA", "in_short": "as §1"}, "[6]": {"target": "T4, UCHL3 (UniProt P15374)", "T4 sequence (whole entry)": "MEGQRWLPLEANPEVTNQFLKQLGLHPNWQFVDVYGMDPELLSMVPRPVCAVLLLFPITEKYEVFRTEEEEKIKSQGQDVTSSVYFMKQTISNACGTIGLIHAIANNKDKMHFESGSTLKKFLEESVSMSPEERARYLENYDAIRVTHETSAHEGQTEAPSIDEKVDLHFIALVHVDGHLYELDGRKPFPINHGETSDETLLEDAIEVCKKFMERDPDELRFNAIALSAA", "in_short": "as §1"}, "[7]": {"target": "T5, UCHL5 (UniProt Q9Y5K5)", "T5 sequence (whole entry)": "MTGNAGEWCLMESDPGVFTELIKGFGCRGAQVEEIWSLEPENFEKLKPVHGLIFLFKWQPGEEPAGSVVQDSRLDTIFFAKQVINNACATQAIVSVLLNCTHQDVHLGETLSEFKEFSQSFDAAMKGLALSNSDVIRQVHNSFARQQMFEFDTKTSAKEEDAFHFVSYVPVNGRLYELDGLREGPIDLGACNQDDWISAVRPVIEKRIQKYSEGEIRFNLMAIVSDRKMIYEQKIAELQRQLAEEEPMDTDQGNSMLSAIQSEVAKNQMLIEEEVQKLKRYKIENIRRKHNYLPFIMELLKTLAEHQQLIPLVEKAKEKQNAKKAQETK", "in_short": "as §1"}, "[8]": {"target": "USP10 (UniProt Q14694)", "sequence (Q14694 whole entry)": "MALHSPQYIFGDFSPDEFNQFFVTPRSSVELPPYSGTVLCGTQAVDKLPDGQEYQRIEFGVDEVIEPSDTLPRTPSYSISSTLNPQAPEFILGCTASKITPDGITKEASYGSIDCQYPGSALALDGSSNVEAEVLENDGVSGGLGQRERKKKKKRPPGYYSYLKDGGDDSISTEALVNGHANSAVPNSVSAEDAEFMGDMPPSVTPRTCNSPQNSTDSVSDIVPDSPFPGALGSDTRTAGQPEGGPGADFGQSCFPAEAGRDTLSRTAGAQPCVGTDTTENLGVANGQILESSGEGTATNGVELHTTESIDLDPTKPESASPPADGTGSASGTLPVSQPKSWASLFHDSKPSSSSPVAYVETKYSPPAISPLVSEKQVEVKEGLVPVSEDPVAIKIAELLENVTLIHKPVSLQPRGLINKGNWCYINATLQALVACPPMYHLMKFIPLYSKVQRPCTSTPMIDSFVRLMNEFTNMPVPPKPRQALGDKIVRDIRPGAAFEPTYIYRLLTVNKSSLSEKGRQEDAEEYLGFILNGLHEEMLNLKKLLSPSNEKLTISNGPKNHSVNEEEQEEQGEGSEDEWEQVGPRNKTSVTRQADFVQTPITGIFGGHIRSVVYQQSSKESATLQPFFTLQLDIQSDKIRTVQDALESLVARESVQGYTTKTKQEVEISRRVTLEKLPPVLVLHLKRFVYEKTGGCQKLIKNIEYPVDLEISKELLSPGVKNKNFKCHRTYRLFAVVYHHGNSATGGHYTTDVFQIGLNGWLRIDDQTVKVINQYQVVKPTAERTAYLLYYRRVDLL", "in_short": "as §1"}, "[9]": {"target": "T6, USP15 (UniProt Q9Y4E8)", "T6 sequence (whole entry)": "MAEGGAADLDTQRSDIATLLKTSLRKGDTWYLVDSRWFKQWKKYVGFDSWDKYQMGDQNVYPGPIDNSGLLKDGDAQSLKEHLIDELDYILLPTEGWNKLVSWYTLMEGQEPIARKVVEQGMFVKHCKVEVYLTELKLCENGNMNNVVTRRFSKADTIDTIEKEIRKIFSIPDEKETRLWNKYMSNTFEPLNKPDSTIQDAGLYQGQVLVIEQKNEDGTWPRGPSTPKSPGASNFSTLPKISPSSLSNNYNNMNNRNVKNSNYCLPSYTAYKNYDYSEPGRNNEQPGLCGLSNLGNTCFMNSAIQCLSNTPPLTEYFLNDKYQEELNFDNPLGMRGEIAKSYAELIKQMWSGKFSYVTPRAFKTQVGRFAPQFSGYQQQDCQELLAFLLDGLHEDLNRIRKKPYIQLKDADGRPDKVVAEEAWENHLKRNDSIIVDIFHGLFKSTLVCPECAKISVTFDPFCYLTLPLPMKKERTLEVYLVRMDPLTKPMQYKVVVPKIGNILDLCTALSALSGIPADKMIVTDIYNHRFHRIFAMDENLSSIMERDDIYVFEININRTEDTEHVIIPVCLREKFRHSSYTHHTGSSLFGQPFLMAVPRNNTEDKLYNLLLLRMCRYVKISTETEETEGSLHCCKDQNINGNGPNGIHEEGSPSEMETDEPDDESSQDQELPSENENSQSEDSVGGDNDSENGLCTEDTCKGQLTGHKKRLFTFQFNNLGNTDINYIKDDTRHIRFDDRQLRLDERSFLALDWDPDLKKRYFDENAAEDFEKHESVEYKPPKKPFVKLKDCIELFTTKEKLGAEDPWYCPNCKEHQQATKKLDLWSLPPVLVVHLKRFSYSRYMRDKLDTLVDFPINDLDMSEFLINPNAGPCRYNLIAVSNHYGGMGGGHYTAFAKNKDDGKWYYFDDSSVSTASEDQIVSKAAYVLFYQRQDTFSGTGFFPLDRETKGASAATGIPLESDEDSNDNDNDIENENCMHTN", "in_short": "as §1"}, "[10]": {"target": "USP16 (UniProt Q9Y5T5)", "sequence (Q9Y5T5 whole entry, looked up)": "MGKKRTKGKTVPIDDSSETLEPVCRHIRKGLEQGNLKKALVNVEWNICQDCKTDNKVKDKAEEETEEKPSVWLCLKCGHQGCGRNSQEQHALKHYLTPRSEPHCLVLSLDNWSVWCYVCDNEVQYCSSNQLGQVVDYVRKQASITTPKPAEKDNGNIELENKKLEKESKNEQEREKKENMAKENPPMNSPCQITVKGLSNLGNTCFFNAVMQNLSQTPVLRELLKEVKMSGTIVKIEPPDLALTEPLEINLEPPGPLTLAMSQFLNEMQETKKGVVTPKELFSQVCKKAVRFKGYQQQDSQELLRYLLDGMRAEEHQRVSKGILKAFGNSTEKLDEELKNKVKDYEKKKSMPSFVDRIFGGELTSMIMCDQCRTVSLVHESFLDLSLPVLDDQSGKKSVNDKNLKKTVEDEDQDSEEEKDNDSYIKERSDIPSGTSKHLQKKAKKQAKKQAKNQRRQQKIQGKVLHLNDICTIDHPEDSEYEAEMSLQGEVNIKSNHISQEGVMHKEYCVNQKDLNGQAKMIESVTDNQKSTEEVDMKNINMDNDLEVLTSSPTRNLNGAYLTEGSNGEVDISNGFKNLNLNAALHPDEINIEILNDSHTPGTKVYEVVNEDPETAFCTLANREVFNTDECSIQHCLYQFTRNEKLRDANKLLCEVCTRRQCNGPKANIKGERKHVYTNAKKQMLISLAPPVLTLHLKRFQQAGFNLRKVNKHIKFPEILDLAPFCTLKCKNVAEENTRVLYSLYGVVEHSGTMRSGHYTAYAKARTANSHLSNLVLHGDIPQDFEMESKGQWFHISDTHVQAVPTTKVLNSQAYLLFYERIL", "in_short": "as §1"}},
  "note": "Values without a mark were called inactive.",
  "data": [
    {"smiles": "O=C(CCl)NC1CCC2(CC1)OCCO2", "values": [
      {"measurement": "log2 ratio of Biotin-Ahx-Ub-VS probe labelling", "setting": "[1]", "value": -0.272},
      {"measurement": "log2 ratio of Biotin-Ahx-Ub-VS probe labelling", "setting": "[2]", "value": -0.893},
      {"measurement": "log2 ratio of Biotin-Ahx-Ub-VS probe labelling", "setting": "[3]", "value": -0.267},
      {"measurement": "log2 ratio of Biotin-Ahx-Ub-VS probe labelling", "setting": "[4]", "value": -0.147},
      {"measurement": "log2 ratio of Biotin-Ahx-Ub-VS probe labelling", "setting": "[5]", "value": "-1.25 (active)"},
      {"measurement": "log2 ratio of Biotin-Ahx-Ub-VS probe labelling", "setting": "[6]", "value": -0.0419},
      {"measurement": "log2 ratio of Biotin-Ahx-Ub-VS probe labelling", "setting": "[7]", "value": -0.477},
      {"measurement": "log2 ratio of Biotin-Ahx-Ub-VS probe labelling", "setting": "[8]", "value": -0.165},
      {"measurement": "log2 ratio of Biotin-Ahx-Ub-VS probe labelling", "setting": "[9]", "value": -0.308},
      {"measurement": "log2 ratio of Biotin-Ahx-Ub-VS probe labelling", "setting": "[10]", "value": -0.00437}
    ]}
  ]
}
